Here are results for five molecules from PubChem BioAssay.

Test [1] in a line: small molecules captured by biotinylated probe aFSTL3 – biochemical, small-molecule microarray, fluorescence 635/667, stem cell growth factor project, primary screen (AID 1064).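 Note: measures binding of the biotinylated anti-FSTL3 antibody to printed compounds.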 To be noted: higher = more signal.
A short description of test [2]: binders from COS7 lysate, DM2A8 probe, primary screen, torsin A project, cell lysate, small-molecule microarray, fluorescence 635/667 (AID 1065). The conditions noted are these: higher = more signal, COS7 lysate expressing mutant human TOR1A.
Test [3] can be described thus: small molecules captured by biotinylated probe aFGF2 – biochemical, small-molecule microarray, fluorescence 635/667, stem cell growth factor project, primary screen (AID 1067).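 Note: measures binding of biotinylated aFGF2 protein to printed compounds on slides; z-score merges feature fluorescence and signal-to-noise across triplicate slides.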 To be noted: higher = more signal.
Test [4] can be described thus: small molecules captured by biotinylated probe aFGF10 – biochemical, small-molecule microarray, fluorescence 635/667, stem cell growth factor project, primary screen (AID 1071).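 Note: score merges 667 nm spot intensity and signal to noise from triplicate slides.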 The conditions noted are these: higher = more signal.
The target of test [5] is Neurogenic locus notch homolog protein 2 (Homo sapiens) (UniProt Q04721). Nature of the test: small molecules binding Notch2 protein – biochemical, small-molecule microarray, 635 nm fluorescence, stem cell growth factors, primary screen (AID 1073). To be noted: higher = more signal.
Chain of Neurogenic locus notch homolog protein 2 (Homo sapiens) (Q04721 whole entry, looked up, canonical isoform): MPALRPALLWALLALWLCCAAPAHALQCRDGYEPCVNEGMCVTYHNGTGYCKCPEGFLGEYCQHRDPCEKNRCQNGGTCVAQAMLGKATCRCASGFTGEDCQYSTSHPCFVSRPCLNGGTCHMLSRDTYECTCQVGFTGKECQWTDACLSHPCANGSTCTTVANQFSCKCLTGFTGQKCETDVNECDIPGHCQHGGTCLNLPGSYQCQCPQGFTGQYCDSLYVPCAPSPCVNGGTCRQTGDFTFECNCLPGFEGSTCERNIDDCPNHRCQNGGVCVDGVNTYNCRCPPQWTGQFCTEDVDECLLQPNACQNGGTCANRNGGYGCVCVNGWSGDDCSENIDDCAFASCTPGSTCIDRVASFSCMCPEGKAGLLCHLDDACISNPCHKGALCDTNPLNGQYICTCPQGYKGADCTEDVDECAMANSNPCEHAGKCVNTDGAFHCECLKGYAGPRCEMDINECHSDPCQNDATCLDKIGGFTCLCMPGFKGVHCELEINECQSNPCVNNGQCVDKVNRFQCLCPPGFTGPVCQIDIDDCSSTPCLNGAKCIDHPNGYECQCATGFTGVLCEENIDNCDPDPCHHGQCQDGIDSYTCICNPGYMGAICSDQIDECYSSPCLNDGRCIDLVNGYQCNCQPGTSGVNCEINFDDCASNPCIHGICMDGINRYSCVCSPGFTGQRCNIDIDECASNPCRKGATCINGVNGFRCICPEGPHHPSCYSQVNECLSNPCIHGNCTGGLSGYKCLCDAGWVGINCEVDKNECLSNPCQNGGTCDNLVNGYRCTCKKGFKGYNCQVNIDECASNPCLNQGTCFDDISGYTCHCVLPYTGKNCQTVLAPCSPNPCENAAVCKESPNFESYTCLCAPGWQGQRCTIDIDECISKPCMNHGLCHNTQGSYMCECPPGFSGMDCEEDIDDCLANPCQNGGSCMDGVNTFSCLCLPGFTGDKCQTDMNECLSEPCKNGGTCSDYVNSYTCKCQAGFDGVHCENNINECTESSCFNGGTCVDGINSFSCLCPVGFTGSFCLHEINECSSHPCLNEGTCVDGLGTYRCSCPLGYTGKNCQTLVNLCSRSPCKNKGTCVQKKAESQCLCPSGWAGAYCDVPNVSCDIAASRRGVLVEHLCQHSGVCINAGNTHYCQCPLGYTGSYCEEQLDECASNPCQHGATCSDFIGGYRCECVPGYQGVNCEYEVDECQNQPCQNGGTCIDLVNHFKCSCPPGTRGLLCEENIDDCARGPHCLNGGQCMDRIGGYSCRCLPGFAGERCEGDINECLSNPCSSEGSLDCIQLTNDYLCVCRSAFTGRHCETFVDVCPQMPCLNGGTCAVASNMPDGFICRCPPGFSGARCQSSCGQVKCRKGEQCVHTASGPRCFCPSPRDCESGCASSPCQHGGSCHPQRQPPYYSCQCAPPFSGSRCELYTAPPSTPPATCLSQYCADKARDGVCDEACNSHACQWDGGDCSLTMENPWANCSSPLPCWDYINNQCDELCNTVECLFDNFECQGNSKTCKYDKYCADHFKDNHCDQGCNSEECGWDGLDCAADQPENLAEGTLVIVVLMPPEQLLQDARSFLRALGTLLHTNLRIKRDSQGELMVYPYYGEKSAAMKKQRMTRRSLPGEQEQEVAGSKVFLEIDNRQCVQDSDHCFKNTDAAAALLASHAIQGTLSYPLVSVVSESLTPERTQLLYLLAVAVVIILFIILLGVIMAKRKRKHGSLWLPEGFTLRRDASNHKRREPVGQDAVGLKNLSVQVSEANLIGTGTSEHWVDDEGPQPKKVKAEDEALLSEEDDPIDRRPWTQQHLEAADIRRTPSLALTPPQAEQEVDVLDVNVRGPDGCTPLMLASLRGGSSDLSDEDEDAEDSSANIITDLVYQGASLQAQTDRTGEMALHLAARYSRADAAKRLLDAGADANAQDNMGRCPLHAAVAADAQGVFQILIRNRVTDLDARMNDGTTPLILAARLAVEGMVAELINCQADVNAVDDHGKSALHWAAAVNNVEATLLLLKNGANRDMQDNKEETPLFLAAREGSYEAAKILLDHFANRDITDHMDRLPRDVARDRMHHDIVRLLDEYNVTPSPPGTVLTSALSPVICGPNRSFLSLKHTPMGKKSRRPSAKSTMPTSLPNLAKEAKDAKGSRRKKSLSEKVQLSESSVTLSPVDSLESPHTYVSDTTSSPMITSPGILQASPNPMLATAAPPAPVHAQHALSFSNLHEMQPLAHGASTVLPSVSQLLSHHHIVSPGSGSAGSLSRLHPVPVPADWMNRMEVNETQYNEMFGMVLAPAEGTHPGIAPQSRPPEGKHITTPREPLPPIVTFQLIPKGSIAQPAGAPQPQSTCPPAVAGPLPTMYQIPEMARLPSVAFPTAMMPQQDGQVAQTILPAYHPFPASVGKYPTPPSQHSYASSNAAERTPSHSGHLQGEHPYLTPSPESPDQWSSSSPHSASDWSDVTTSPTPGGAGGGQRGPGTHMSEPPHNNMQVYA
Test [6] addresses Pro-neuregulin-1, membrane-bound isoform (Homo sapiens) (UniProt Q02297). In words: small molecules binding neuregulin-1 protein – biochemical, small-molecule microarray, fluorescence 635/667, psychiatric disease protein project, primary screen (AID 1075).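 Note: score combines 667 nm spot fluorescence with signal to noise.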 The conditions noted are these: NRG1 binding, 635 nm fluorescence, higher = more signal.
For test [7], the system named is Neuregulin-1 EGF-like domain. In words: small molecules binding NRG1 EGF domain – biochemical, small-molecule microarray, 635 nm fluorescence, primary screen (AID 1081).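 Note: binding of the protein to compounds printed on small-molecule microarray slides.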 The conditions noted are these: higher = more signal.
Test [8] can be described thus: FRG1 expression reporter modulators in myotubes – cell-based, C2C12 myotubes, firefly/Renilla luciferase, luminescence, FRG1 inhibition for FSHD, primary screen (AID 1084). The conditions noted are these: FRG1 promoter luciferase, higher = more signal, called active from +8 up or from −8 down.
Test [9] in a line: small molecules captured by biotinylated probe aFST – biochemical, small-molecule microarray, fluorescence 635/667, stem cell growth factor project, primary screen (AID 1086).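 Note: score merges 667 nm fluorescence with signal-to-noise of each printed compound spot.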 The conditions noted are these: higher = more signal.
Test [10] can be described thus: binders of probe aHhip on microarray, primary screen, stem cell growth factor project, biochemical, small-molecule microarray, fluorescence 635/667 (AID 1087).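 Note: score merges spot fluorescence at 667nm with spot signal to noise ratio.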 The conditions noted are these: higher = more signal.
Test [11] concerns PRMT1 (protein arginine N-methyltransferase 1). In words: small molecules binding arginine methyltransferase PRMT1 – biochemical, small-molecule microarray, 635 nm fluorescence, primary screen (AID 1088).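 Note: binding of Prmt1 protein to compounds spotted on small-molecule microarray slides.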 To be noted: higher = more signal.
A short description of test [12]: growth effects on S. cerevisiae YJM789 – YJM789 clinical isolate, OD600, 24 h, basal, primary screen (AID 1089).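 Note: growth of clinical yeast isolate S. cerevisiae YJM 789 seeded 1000 cells per well; test concentration not given here.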 The conditions noted are these: higher = more signal, called active from +8 up or from −8 down.
Test [13] can be described thus: S. pombe growth modifiers, basal conditions – strain 972, OD600, 24 h, no modulator, primary screen (AID 1090).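 Note: basal condition with compound alone and no growth modifier present; test concentration not given here.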 The conditions noted are these: S. pombe 972 growth, higher = more signal, called active from +8 up or from −8 down.
Test [14] in a line: budding yeast growth modifiers under rapamycin – strain BY4716, OD600, 96 h, primary screen (AID 1091). Note: test concentration not given here. To be noted: S. cerevisiae BY4716 + rapamycin, higher = more signal, called active from +8 up or from −8 down.
For test [15], the target named is Torsin-1A-interacting protein 2 (Homo sapiens) (UniProt Q8NFQ8). In words: small molecules binding lysate-expressed LULL1 – cell lysate, human LULL1 lysate, 635/667 nm fluorescence, primary screen (AID 1092).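 Note: probe is lysate of COS7 cells overexpressing human LULL1; score merges per-feature 667 nm fluorescence with signal-to-noise.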 To be noted: small-molecule microarray, hLULL1 lysate binding, 635 nm fluorescence; higher = more signal.
Chain of Torsin-1A-interacting protein 2 (Homo sapiens) (Q8NFQ8 whole entry, looked up): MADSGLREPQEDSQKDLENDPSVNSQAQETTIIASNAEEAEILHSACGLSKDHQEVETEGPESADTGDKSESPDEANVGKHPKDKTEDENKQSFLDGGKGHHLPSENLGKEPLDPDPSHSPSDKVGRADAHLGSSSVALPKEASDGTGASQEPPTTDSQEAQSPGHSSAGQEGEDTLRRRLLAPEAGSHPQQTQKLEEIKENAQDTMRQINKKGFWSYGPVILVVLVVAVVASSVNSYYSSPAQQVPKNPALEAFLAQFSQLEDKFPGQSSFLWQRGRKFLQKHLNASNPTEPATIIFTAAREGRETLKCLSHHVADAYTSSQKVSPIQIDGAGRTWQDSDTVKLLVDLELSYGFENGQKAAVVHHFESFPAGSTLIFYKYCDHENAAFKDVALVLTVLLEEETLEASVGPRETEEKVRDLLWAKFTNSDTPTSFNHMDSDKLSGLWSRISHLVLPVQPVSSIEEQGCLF
A short description of test [16]: optical density change of DRC41 E. coli – strain DRC41, OD650, 24 h, E. coli filamentation project, primary screen (AID 1093).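 Note: MC1000 strain lacking acrAB efflux and sulA so SOS filamentation is blocked; test concentration not given here.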 The conditions noted are these: E. coli DRC41 growth, higher = more signal, called active from +8 up or from −8 down.
Test [17] is described as follows: probe aLefty2 binding to arrayed compounds – biochemical, biotinylated probe, 635/667 nm fluorescence, primary screen (AID 1094).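 Note: score merges spot fluorescence near 667 nm with spot signal-to-noise ratio.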 The conditions noted are these: small-molecule microarray, higher = more signal.
Test [18] has as its system Noggin (protein binding on small-molecule microarray). Nature of the test: small molecules binding Noggin protein – biochemical, 635/667 nm fluorescence, primary screen (AID 1095).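 Note: score merges 667 nm feature fluorescence with signal to noise over triplicate slides.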 To be noted: 635 nm fluorescence, higher = more signal.
Test [19] deals with Neurogenic locus notch homolog protein 3 (Homo sapiens) (UniProt Q9UM47). In words: small molecules binding NOTCH3 protein – biochemical, 635/667 nm fluorescence, primary screen (AID 1096). The conditions noted are these: small-molecule microarray, 635 nm fluorescence, higher = more signal.
Test [20] in a line: probe aEGFR binding to arrayed compounds – biochemical, biotinylated probe, 635/667 nm fluorescence, primary screen (AID 1097).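 Note: probe is a biotinylated anti-EGFR antibody binding compounds printed on slides; score combines fluorescence near 667 nm and signal to noise of each spot.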 The conditions noted are these: small-molecule microarray, higher = more signal.

Each structure is given as a SMILES string. Calls of active or inactive are those of the source.

Chain of Pro-neuregulin-1, membrane-bound isoform (Homo sapiens) (Q02297 whole entry, looked up, the tested form may be a part, canonical isoform): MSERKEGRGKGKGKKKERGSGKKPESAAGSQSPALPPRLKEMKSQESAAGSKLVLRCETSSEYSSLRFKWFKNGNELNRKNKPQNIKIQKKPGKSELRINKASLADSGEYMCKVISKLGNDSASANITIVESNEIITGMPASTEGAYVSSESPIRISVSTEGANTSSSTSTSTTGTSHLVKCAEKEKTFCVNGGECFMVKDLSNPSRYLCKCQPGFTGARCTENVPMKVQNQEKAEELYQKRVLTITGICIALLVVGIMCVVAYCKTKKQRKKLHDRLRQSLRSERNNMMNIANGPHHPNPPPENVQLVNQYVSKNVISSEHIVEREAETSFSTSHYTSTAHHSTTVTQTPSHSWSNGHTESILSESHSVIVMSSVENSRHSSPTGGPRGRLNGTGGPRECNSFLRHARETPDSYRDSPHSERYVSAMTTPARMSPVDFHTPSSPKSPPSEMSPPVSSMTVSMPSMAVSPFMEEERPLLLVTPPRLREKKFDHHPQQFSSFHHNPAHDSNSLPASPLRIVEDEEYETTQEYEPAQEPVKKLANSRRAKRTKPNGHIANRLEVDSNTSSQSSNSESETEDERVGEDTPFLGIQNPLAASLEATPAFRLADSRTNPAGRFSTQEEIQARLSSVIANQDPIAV

Consider `CN1C(=O)C2C=CC(C(O)c3ccc(I)cc3)N(N3CCCCC3)C2C1=O` (stereo not given), for which the composite z-score in [1] is 0.151; in [2], 0.235; in test [3], 0.0671; in test [4], 1.09; in test [5], 1.71; in test [6], 1.73. Further, the composite z-score in test [7] was 1.27; in test [9] it was 1.4; in [10], -0.0346; in test [11] it was 1.55; in test [15] it was 3.36; in [17] it was 0.583. For the same molecule, the composite z-score in test [18] is 0.282; in [19], 1.04; in [20], 0.0747. For the same molecule, the z-score is 1.14 (inactive) in test [8]; 0.276 (inactive) in test [12]; -1.13 (inactive) in [13]; -0.0412 (inactive) in test [14]; -1.74 (inactive) in test [16].
On to `C#CCNC(=O)[C@H](Cc1ccccc1)NC(=O)CCC(=O)O`, for which the composite z-score in test [1] was -0.0733; in test [2], -0.267; in test [3], -0.158; in test [4] it was -0.704; in [5] it was -1.46; in [6], -0.592. Also, the composite z-score in test [7] was -0.33; in test [9], 1.03; in test [10], -0.0994; in [11], -1.17; in test [15], -0.906; in [17] it was -0.198. Further, the composite z-score is -0.88 in test [18], -0.502 in test [19] and -0.238 in test [20]. Moreover, the z-score was 0.338 (inactive) in test [8]; -0.136 (inactive) in [12]; 0.396 (inactive) in [13]; 0.0017 (inactive) in test [14]; -0.361 (inactive) in [16].
Regarding `COCC(=C=CC[C@@H](O)c1ccccc1OCCO)C[C@@H](O)c1cc(Cl)cc(Cl)c1O`, the composite z-score is -0.685 in test [1]; 0.528 in [2]; -0.0276 in test [3]; 1.14 in [4]; 1.09 in [5]; 0.935 in test [6]. In addition, the composite z-score was 1 in test [7]; 0.624 in test [9]; 0.164 in [10]; 1.53 in [11]; 2.13 in test [15]; -0.053 in [17]. Further, the composite z-score in test [18] is 1.42; in test [19], 1.07; in test [20] it was -0.0353. The z-score in test [8] is -0.914 (inactive); in test [12], 0.157 (inactive); in test [13], -0.563 (inactive); in [14], 0.0403 (inactive); in test [16] it was 0.0142 (inactive).
As to `COc1ccc([Si](C)(C)[C@H]2[C@H](CC(=O)N3CCC[C@H]3CO)O[C@@]3(C(=O)N(Cc4cccc(N5C(=O)c6cccc7cccc5c67)c4)c4ccccc43)[C@@H]2C)cc1`, the composite z-score in test [1] is -0.354; in test [2], -0.0115; in [3] it was 0.0686; in test [4], 0.483; in [5], 0.818; in test [6] it was 1.77. In addition, the composite z-score came to 0.981 in test [7]; 0.305 in test [9]; 0.166 in test [10]; 1.56 in test [11]; 2.08 in [15]; 0.031 in [17]. Also, the composite z-score in [18] is 1.57; in [19] it was 1.05; in test [20], -0.0549. Also, the z-score was -4.24 (inactive) in test [8]; -0.0977 (inactive) in [12]; 0.696 (inactive) in test [13]; -0.15 (inactive) in test [14]; -0.0831 (inactive) in test [16].
As to `C#CCN(Cc1ccccc1Br)C(/C=C/c1ccccc1)CO` (stereo not given), the composite z-score in test [1] is 0.389; in test [2] it was 0.0837; in [3], -0.148; in test [4], 0.0126; in [5] it was -0.619; in test [6], -0.17. For the same molecule, the composite z-score in [7] was -0.131; in [9] it was -0.481; in [10], -0.236; in test [11] it was -0.69; in test [15], 0.123; in test [17], -0.144. In addition, the composite z-score in [18] was -0.193; in [19], -0.598; in test [20] it was -0.277. Moreover, the z-score is -1.83 (inactive) in test [8]; -2.9 (inactive) in test [12]; -19.4 (active) in test [13]; 0.934 (inactive) in test [14]; 0.556 (inactive) in test [16].
